In test [1] the target is POU1 (OCT1 POU domain) (human, UniProt P14859 260-458). Nature of the test: EMSA-SELEX-seq; no BOB1; 20 mM Tris-HCl pH 7.6, 140 mM NaCl, 10% glycerol, 0.5 mM EDTA, 0.05% Triton X-100, 0.1 mg/mL BSA, 0.1 mg/mL poly(dI-dC), 5 mM DTT, room temperature, 20 min; high values mean tight binding. Particulars: protein: recombinant; dsDNA, one strand shown. The method, boiled down: (§1)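 Tagged POU-domain proteins were expressed in E. coli BL21, purified under denaturing conditions and renatured. Then 30 ng was mixed with 300 ng of a PCR-amplified double-stranded random 35-nt library, with or without 28 ng coactivator protein, in 20 μL Tris–HCl pH 7.6 binding buffer for 20 min at RT. Complex bands were cut from native 6% PAGE, eluted and PCR-amplified over four rounds, then Illumina-sequenced. Binding preference is the percentage of sequenced 8-mers matching a motif pattern.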

The target of test [2] is T1, POU2 (OCT2 POU domain) (human, UniProt P09086 175-386).
T1 sequence: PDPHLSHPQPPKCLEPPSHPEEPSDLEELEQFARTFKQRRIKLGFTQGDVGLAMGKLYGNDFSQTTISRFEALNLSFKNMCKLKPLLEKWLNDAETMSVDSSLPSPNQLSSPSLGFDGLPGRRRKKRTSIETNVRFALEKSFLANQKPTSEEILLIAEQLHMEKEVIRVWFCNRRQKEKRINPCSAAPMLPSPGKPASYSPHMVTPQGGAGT
Described as above. Particulars: protein: recombinant; dsDNA, one strand shown. In a few lines: as §1

The target in test [3] is POU1 (OCT1 POU domain);BOB1 (OBF1, OCA-B) (human;human, UniProt P14859;Q16633 260-458;1-256, |). The test can be described thus: EMSA-SELEX-seq; with BOB1 (ternary complex band); 20 mM Tris-HCl pH 7.6, 140 mM NaCl, 10% glycerol, 0.5 mM EDTA, 0.05% Triton X-100, 0.1 mg/mL BSA, 0.1 mg/mL poly(dI-dC), 5 mM DTT, room temperature, 20 min; high values mean tight binding. Particulars: protein: recombinant;recombinant; copies: 1;1; dsDNA, one strand shown. In a few lines:
as §1
In general terms: Mobility shift assays separate free from complexed probe on a gel.

Test [4] has as its target T2, POU2 (OCT2 POU domain);BOB1 (OBF1, OCA-B) (human;human, UniProt P09086;Q16633 175-386;1-256, |).
T2 sequence 1: T1 sequence
T2 sequence 2: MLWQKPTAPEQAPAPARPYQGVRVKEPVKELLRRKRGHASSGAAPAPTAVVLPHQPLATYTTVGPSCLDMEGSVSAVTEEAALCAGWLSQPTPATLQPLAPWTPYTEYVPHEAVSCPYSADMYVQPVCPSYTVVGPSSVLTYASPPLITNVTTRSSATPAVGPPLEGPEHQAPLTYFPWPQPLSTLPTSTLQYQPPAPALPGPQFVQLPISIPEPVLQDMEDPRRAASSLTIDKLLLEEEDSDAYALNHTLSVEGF
Described as above. Particulars: protein: recombinant;recombinant; copies: 1;1; dsDNA, one strand shown. The method, boiled down: as §1

POU1 (OCT1 POU domain), sequence (P14859 260-458): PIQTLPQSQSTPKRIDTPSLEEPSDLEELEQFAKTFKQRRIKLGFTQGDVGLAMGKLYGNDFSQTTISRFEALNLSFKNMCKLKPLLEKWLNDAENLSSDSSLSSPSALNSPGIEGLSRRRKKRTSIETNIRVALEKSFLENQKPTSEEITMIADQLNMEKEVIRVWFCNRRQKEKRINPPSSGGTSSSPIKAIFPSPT

For the sequence AACATAAT, the binding signal in test [1] was 0.134 % of ANNNNAAN 8-mers; in test [2], 0.174 % of ANNNNAAN 8-mers; in test [3], 0.0515 % of ANNNNAAN 8-mers; in test [4], 0.071 % of ANNNNAAN 8-mers.

Regarding AAGCAAAC, the binding signal in test [1] is 0.0606 % of ANNNNAAN 8-mers; in test [2], 0.0386 % of ANNNNAAN 8-mers; in test [3] it was 0.0878 % of ANNNNAAN 8-mers; in test [4], 0.057 % of ANNNNAAN 8-mers.

Regarding ATAGAAAA, the binding signal in test [1] is 0.0767 % of ANNNNAAN 8-mers; in test [2], 0.0771 % of ANNNNAAN 8-mers; in test [3] it was 0.0695 % of ANNNNAAN 8-mers; in test [4], 0.0619 % of ANNNNAAN 8-mers.

For AGAAGAAC, the binding signal in test [1] was 0.0191 % of ANNNNAAN 8-mers; in test [2], 0.0288 % of ANNNNAAN 8-mers; in test [3], 0.0176 % of ANNNNAAN 8-mers; in test [4], 0.0256 % of ANNNNAAN 8-mers.

On to ATACTAAC, for which the binding signal was 0.0347 % of ANNNNAAN 8-mers in test [1], 0.0293 % of ANNNNAAN 8-mers in test [2], 0.0304 % of ANNNNAAN 8-mers in test [3] and 0.0396 % of ANNNNAAN 8-mers in test [4].

For AACCGAAA, the binding signal is 0.0271 % of ANNNNAAN 8-mers in test [1], 0.0293 % of ANNNNAAN 8-mers in test [2], 0.0265 % of ANNNNAAN 8-mers in test [3] and 0.0256 % of ANNNNAAN 8-mers in test [4].

As to ATAATAAG, the binding signal in test [1] was 0.182 % of ANNNNAAN 8-mers; in test [2], 0.258 % of ANNNNAAN 8-mers; in test [3] it was 0.094 % of ANNNNAAN 8-mers; in test [4] it was 0.126 % of ANNNNAAN 8-mers.

With AGAGAAAG, the binding signal is 0.0442 % of ANNNNAAN 8-mers in test [1], 0.0501 % of ANNNNAAN 8-mers in test [2], 0.0375 % of ANNNNAAN 8-mers in test [3] and 0.038 % of ANNNNAAN 8-mers in test [4].

ATTGTAAA: the binding signal was 0.116 % of ANNNNAAN 8-mers in test [1], 0.106 % of ANNNNAAN 8-mers in test [2], 0.144 % of ANNNNAAN 8-mers in test [3] and 0.0925 % of ANNNNAAN 8-mers in test [4].

For the sequence ATACAAAT, the binding signal in test [1] was 0.318 % of ANNNNAAN 8-mers; in test [2], 0.269 % of ANNNNAAN 8-mers; in test [3], 0.526 % of ANNNNAAN 8-mers; in test [4], 0.498 % of ANNNNAAN 8-mers.

On to AACGAAAA, for which the binding signal is 0.0522 % of ANNNNAAN 8-mers in test [1], 0.0529 % of ANNNNAAN 8-mers in test [2], 0.0597 % of ANNNNAAN 8-mers in test [3] and 0.0462 % of ANNNNAAN 8-mers in test [4].

With ATGGAAAC, the binding signal in test [1] was 0.0805 % of ANNNNAAN 8-mers; in test [2], 0.0616 % of ANNNNAAN 8-mers; in test [3] it was 0.11 % of ANNNNAAN 8-mers; in test [4], 0.066 % of ANNNNAAN 8-mers.

Regarding ACATTAAC, the binding signal in test [1] was 0.0984 % of ANNNNAAN 8-mers; in test [2] it was 0.115 % of ANNNNAAN 8-mers; in test [3] it was 0.0402 % of ANNNNAAN 8-mers; in test [4], 0.0363 % of ANNNNAAN 8-mers.

For ATAAGAAT, the binding signal in test [1] is 0.114 % of ANNNNAAN 8-mers; in test [2], 0.143 % of ANNNNAAN 8-mers; in test [3] it was 0.0886 % of ANNNNAAN 8-mers; in test [4], 0.0892 % of ANNNNAAN 8-mers.

As to AACAGAAA, the binding signal is 0.042 % of ANNNNAAN 8-mers in test [1], 0.0409 % of ANNNNAAN 8-mers in test [2], 0.0355 % of ANNNNAAN 8-mers in test [3] and 0.033 % of ANNNNAAN 8-mers in test [4].
